High-throughput results deposited in PubChem BioAssay by National Center for Advancing Translational Sciences (NCATS).
Pf Dd2 growth: inhibitors of Plasmodium falciparum Dd2 growth | P. falciparum Dd2 growth, SYBR Green, 72 h | Potency, µM (top dose mostly 28.9 µM), inactives show at the highest dose activity, negative = inhibition, usual class: inhibitors | actives 4.3% (n = 120,000) | AID 1347417; active = well fitted inhibition curve with a large enough effect;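 note: plate controls were DMSO vehicle for no effect and reference drug for full effect; nearly all actives have a fitted effect of over 65% in size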
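Infected erythrocytes (Dd2, 0.3% parasitemia, 2.5% hematocrit final) are added to compound in RPMI-1640/Albumax II medium, grown 72 h at 37C in low oxygen, then lysed with saponin/Triton-X containing SYBR Green and read by fluorescence.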
The depositor's hits bear a star; i = inactive; [ ] = remark or other dose. Many of the other results were omitted from the sample, so hits are more common in it than they were. Potency is the fitted concentration of half-maximal effect.

SMILES	Pf Dd2 growth
O=C(COc1ccc(F)cc1)N1CCC(CCOc2ccccc2F)C1 (centres undefined)	i
CCC[C@H]1CN(Cc2ccccc2C#N)C[C@@H]1NS(C)(=O)=O	-6.5%
Cc1ccc2c(n1)N(C)[C@H](CO)CCN(Cc1ccncc1)C2	17.9%[44.1 µM]
Cc1sc(NC(=O)COc2ccc(C(C)(C)C)cc2)c(C(=O)OC(C)C)c1C	28.4%
CCN(C(=O)C(NS(=O)(=O)c1cccc2nsnc12)c1ccccc1)c1ccccc1 (centres undefined)	-0.7%
COc1cccc(NC(=O)C2CCCN(c3ncnc4onc(C)c34)C2)c1 (centres undefined)	-19.7%
CCc1ccc(-c2nc(CSCC(=O)NCc3ccccc3OC)c(C)o2)cc1	-7.5%
C#C[C@H]1CN2CC[C@H]1C[C@@H]2CNS(=O)(=O)c1ccc(Cl)cc1	5.01µM*
COC(=O)[C@H]1CN(C(=O)c2ccc(N(C)C)cc2)CCN1S(C)(=O)=O	0.3%[44.1 µM]
Cc1cc(OCC(=O)NCC2(N3CCOCC3)CCCCC2)ccc1Cl	i
CC(C)CCN1CCOc2cc(C(=O)Nc3ccccc3)ccc2C1	-14.0%[44.1 µM]
CCNC(=O)CC1=CSC2=NC(C)=C(C(=O)Nc3ccccc3)C(c3ccc(F)cc3)N12 (centres undefined)	i
CC(=O)NC1CCN(C(=O)N2CC3CC(C2)[C@H]2CCCC(=O)N2C3)CC1 (some centres undefined)	7.9%
CC[C@H]1CN2CC[C@H]1C[C@@H]2CNS(=O)(=O)c1cccs1	-5.4%[44.1 µM]
O=C(Nc1ccc2oc(-c3ccccc3F)nc2c1)c1ccccc1Cl	3.98µM*
COC[C@@H]1CN(C(=O)c2cc(C)cc(C)c2)C[C@H]1C(N)=O	0.5%
Clc1ccc(CN2CCC(CNc3ncnc4onc(-c5ccc(Cl)cc5)c34)CC2)cc1	4.47µM*
O=C(NCc1ccccc1Cl)C1CCN(C(=O)c2ncn3c2COC(c2ccccc2)C3)CC1 (centres undefined)	-20.4%
COCCN[C@H]1[C@@H]2OC[C@@H](O2)[C@@H](NCc2ccc(-c3ccccc3)cc2)[C@@H]1O	10µM*
CC(=O)c1ccc(NC(=O)O[C@@H]2CO[C@H]3[C@@H]2OC[C@@H]3n2nnnc2-c2ccc(-c3ccccc3)cc2)cc1	-0.1%
CCNC(=O)N(C1CC1)C1CCOC2(CCN(C(=O)CCc3ccc(OC)cc3)CC2)C1 (centres undefined)	12.9%
CN(C)c1ccc(C(CNS(=O)(=O)c2ccc(Cl)cc2)N2CCOCC2)cc1 (centres undefined)	-23.0%
CCc1ccc(NC(=O)Cn2c(=O)c(-c3noc(CC)n3)c3n(c2=O)CCCCC3)cc1	6.3%
Cc1nc(-c2cccs2)cc([C@H]2CN3CC[C@H]2C[C@@H]3COC(=O)NC2CCCCC2)n1	i
Cc1cccc(C)c1NC(=O)Cn1c(=O)n(Cc2ccccc2)c(=O)c2c(C)c(C(=O)N(C)C)sc21	8.91µM*
SMILES	Pf Dd2 growth
O=C(NCc1ccc2c(c1)OCO2)c1nc(-c2cc(Cl)cc(Cl)c2)c2ccccn12	-26.3%
O=C1c2c(nc(COc3cccnc3)n2Cc2ccccc2)NCCN1CCOc1ccccc1	-13.3%
O=C(c1ccco1)n1nc(-c2ccc(Cl)cc2)nc1NCc1ccc(F)cc1	60.9%
Cc1ccc(C)c(N2CCN(CCCNc3ncnc4onc(-c5ccc(Cl)cc5)c34)CC2)c1	-9.0%
CCCN1CCC(N2CCCC(Cc3ccccc3)(C(=O)OCC)C2)CC1 (centres undefined)	5.01µM*
CN1CCN(C)C2(CCN(C(=O)c3cn4cc(Cl)ccc4n3)CC2)C1	-24.6%
Cc1cccnc1C(=O)NC1CCN(c2ccc(=O)n(C)n2)CC1	-1.5%
O=C(OCc1ccccc1)N1CCCC2(C1)C(=NC1CCCC1)NC(=O)N2c1cc(F)cc(F)c1 (centres undefined)	-28.4%
COc1ccccc1CNC(=O)c1ccc2c(c1)N(Cc1cc(C)ccc1C)C(=O)c1ccccc1S2	2.51µM*
O=C(CCC1CCN(C(=O)c2ccccc2)CC1)NCCc1ccncc1	3.1%
CC(C)NC(=O)C1CCCN(c2ncnc3onc(-c4ccc(F)cc4)c23)C1 (centres undefined)	-2.8%
Cc1ccc(-c2nc(CN3C(=O)CN=C(c4ccccc4Cl)c4cc(Cl)ccc43)c(C)o2)cc1	11.2µM*
O=C(c1ccccc1)N1CCN(C(=O)c2nnn3c2COC(c2ccccc2)C3)CC1 (centres undefined)	i
Clc1cccc(-c2noc(-c3ccc(NCC4COCCO4)nc3)n2)c1 (centres undefined)	-18.3%
CCC(=O)N1Cc2ccccc2CC2(CCCCN2Cc2ccccn2)C1 (centres undefined)	-19.4%
CCCCN1C(=O)C(O)(c2c(C)[nH]c3ccccc23)c2cc(Br)ccc21 (centres undefined)	11.2µM*
O=C(CC1CCOCC1)NCc1cccc(F)c1	-24.1%
Cc1cc(COc2ccccc2)oc1C(=O)N[C@@H]1CCOC[C@H]1OCCO	-4.1%
Cc1cc(F)ccc1OCC(=O)c1ccc2c(c1)N(C(C)C(=O)NCc1ccc(F)cc1)C(=O)CO2 (centres undefined)	i
COc1nccnc1NC1CCN(C(=O)NC2CCCCC2)CC1	i[5.79 µM]
COc1ccc(C(CNC(=O)COc2cc(C)cc(C)c2)N2CCCCC2)cc1 (centres undefined)	i
Cc1ccccc1C(=O)Nc1ccc([C@H]2OCC(=O)N(Cc3ccncc3)[C@@H]2CO)cc1	16.5%[44.1 µM]
C[S+](=O)([O-])c1ccc(-c2nc(C(=O)NCc3ccc(F)cc3)n3ccccc23)cc1	11.2µM*
CC(=O)c1cccc(NC(=O)Cn2ccn3nc(-c4ccc(F)cc4)c(CO)c3c2=O)c1	-18.0%
O=C1NCc2ccccc2CC12CCCN(Cc1ccncc1)C2 (centres undefined)	-20.8%
SMILES	Pf Dd2 growth
Cc1ccc(OCc2nc(C3CCCCN3C(=O)c3cc(F)ccc3F)no2)cc1 (centres undefined)	i
CCCOc1cccc(C2c3c(oc4ccc(F)cc4c3=O)C(=O)N2CCCN2CCOCC2)c1 (centres undefined)	6.31µM*
COC(=O)c1ccc(NC(=O)Cn2nc3n(c2=O)CCCC3)cc1	i
CC(C)NC(=O)C[C@@H]1c2nc(NC(=O)c3ccc(F)cc3)sc2C[C@@H]2[C@](C)(CO)[C@H](O)CC[C@]21C	i
C#C[C@H]1CN2CC[C@H]1C[C@@H]2CNS(=O)(=O)c1ccc(NC(C)=O)cc1	-6.0%[44.1 µM]
Cc1ccc(C)c(NC(=O)Cn2c(=O)n(-c3ccc(F)cc3)c(=O)c3c2cc(C)n3C)c1	-14.2%
CC(C)C[C@H](CO)NC(=O)C[C@@H]1c2nc(NC(=O)c3ccco3)sc2C[C@@H]2[C@](C)(CO)[C@H](O)CC[C@]21C	8.91µM*
O=C1CO[C@H]2CN(Cc3ccc4c(c3)OCO4)C[C@H]2N1c1ccccc1	-7.6%[44.1 µM]
CCOc1ccc(CN2C(=O)c3ccccc3Sc3ccc(C(=O)NCCc4ccccc4)cc32)cc1	-18.4%
O=C(NC1CCCC1)c1ccc2c(c1)N(Cc1ccc(C(F)(F)F)cc1)C(=O)c1ccccc1S2	12.6µM*
COc1ccc(-c2cc([C@H]3CN4CC[C@H]3C[C@@H]4CNC(=O)C(C)(C)C)n(C)n2)cc1OC	i
COc1ccc(Cc2c(C)nn(-c3nc(C)c(C(=O)Nc4ccc(C)cc4C)s3)c2C)cc1	-12.8%
O=C(Nc1nc2n(n1)C(c1ccc(F)cc1)C=C(c1ccc(Cl)cc1)N2)c1ccco1 (centres undefined)	8.91µM*
O=C1CC2CCCC(C1)N2[S+](=O)([O-])c1ccccc1	3.1%[44.1 µM]
CC1=C[C@@H](CC#N)[C@H](C(C)C)C[C@H]1CC(=O)NC1CC1	-19.1%[44.1 µM]
COc1ccc(N2CCN(C(=O)CCc3c(C)nc4cc(-c5ccc(Cl)cc5)nn4c3C)CC2)cc1	i
CCN(CC)C(=O)c1sc2c(c1C)c(=O)n(-c1ccc(C)c(C)c1)c(=O)n2Cc1cccc(Cl)c1	-6.4%
C=C[C@H]1CN2CC[C@H]1C[C@@H]2CNS(=O)(=O)c1ccc(Cl)cc1	-6.5%[44.1 µM]
Cc1ccc(CN2CCCC(CNC(=O)NC(C)C)C2)cc1C (centres undefined)	i
CCOc1ccc(C(=O)Nc2ccc(NC(=O)c3ccccc3)cc2)cc1Br	56.0%
O=C(O)CC1(CC(=O)N[C@H]2CO[C@H]3[C@@H]2OC[C@@H]3n2nnnc2Oc2ccccc2)CCCC1	21.2%
